Among the data in PubChem BioAssay AID485317 (Broad Institute, 2010) are inhibition values, retold here.

Structures are written as SMILES. The whole screen tested about 290,000 compounds, of which about 11,000 (3.8%) were called active. This is one part of a sample in which actives are shown more often than they occur.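 How the source made its calls: active means mean replicate inhibition above about 79%, with every replicate also reaching it (limit read from the data); inconclusive means only one of the two criteria met; inactive means mean below limit and not every replicate reaching it.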

The target in the test is FAD-linked sulfhydryl oxidase ALR (Homo sapiens) (UniProt P55789). Put plainly: inhibitors of human ALR sulfhydryl oxidase, primary screen, biochemical, H2O2 detection, HRP-luminol luminescence, single point (AID 485317). The following applies: purified ALR, DTT oxidation, hits give high values, concentration not given here.
Chain of FAD-linked sulfhydryl oxidase ALR (Homo sapiens) (P55789 whole entry, looked up): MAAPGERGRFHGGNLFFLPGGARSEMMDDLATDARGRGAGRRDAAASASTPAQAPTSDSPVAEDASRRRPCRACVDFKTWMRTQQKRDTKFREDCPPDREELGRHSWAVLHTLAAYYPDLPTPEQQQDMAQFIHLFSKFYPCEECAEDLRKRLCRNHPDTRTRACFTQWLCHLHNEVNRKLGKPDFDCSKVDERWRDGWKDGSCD
With `O=C(/C=C\c1cn(-c2ccccc2)nc1-c1cccs1)N1CCOCC1`, the inhibition is -5.03% (inactive).

As for `CN(N)c1nc(N2CCCC2)nc(N2CCCC2)n1`, the inhibition was -6.99% (inactive). In the case of `COc1cc(C(=O)N(C)Cc2cccc(OC)c2OC)ccc1OCC(=O)Nc1cccc(C(F)(F)F)c1`, the inhibition is -114% (inactive). For `CCOc1ccc(-n2c(SCC(=O)Nc3ccc(OC)cc3)nc3sc4c(c3c2=O)CCN(C)C4)cc1` the value was 98.6% (active); for `Cc1cc(C(C)(C)C)cc(C)c1N`, -3.27% (inactive).

For the molecule `CN(C)c1ccc(/C=N/N(Cc2ccccc2)c2ccccc2)cc1`, the inhibition was -4.17% (inactive). Take `Cc1ccc(F)cc1NC(=O)CSCc1c(C)noc1C`: the inhibition was 9.91% (inactive). For `CCOC(=O)C1=C(COC(=O)[C@H](C)NS(=O)(=O)c2ccccc2F)NC(=O)NC1C` (stereo not given in full) the value was -1.62% (inactive); for `O=C(NCCc1ccc(F)cc1)c1ccc2nccnc2c1`, -6.27% (inactive); for `Cc1ccc(-c2nc(CS(=O)CC(=O)NC3CCCC3)c(C)o2)cc1` (stereo not given), 99.1% (active). For `CSc1nsc(NC(=O)Nc2ccccc2)n1` the value was 4.37% (inactive); for `O=C(CCc1nc2sc3c(c2c(=O)[nH]1)CCCC3)NCC(=O)Nc1ccccc1Br`, 18.6% (inactive). For `COCCN(C(=O)CC1CCCCC1)c1c(N)n(CC(C)C)c(=O)[nH]c1=O` the value was -3.39% (inactive). As to `COc1cc(/C=C(\C#N)c2nc3c(s2)CC(C)CC3)ccc1O` (stereo not given), the inhibition is 70% (inactive).

As for `CC1CCCCC1NC(=O)/C(C#N)=C/C=C/c1ccccc1[N+](=O)[O-]` (stereo not given), the inhibition was 97.6% (active).

`CCOc1ccc(NC(=O)CN(C)C(=O)Cc2sc(C)nc2-c2ccc(F)cc2)cc1OCC`: the inhibition was -2.09% (inactive).

As to `C=CC[C@@H](CC(=O)N[C@@H](CO)Cc1ccccc1)C(=O)N[C@H](COC(=O)[C@H](CC=C)CC(=O)OC(C)(C)C)Cc1ccccc1`, the inhibition is 0.393% (inactive). For `COc1cc(OC)cc(C(=O)NCC(=O)N2CCCCCCC2)c1` the value was -4.06% (inactive); for `S=C(Nc1ccc(Br)cc1)NC1CCN(Cc2ccccc2)CC1`, 17% (inactive).

For the molecule `CCc1ccc(S(=O)(=O)NCC(O)COc2ccc(OC)cc2)cc1` (stereo not given), the inhibition is -11.7% (inactive). For `Nc1c(NCCc2ccccc2)c2ccccc2oc1=O` the value was 98.8% (active). For `O=C(COc1ccccc1)N1CCc2ccccc2C1` the value was -0.403% (inactive).

In the case of `CCc1ccccc1OCC(=O)Nc1ccc(C)c(S(=O)(=O)N2CCCCCC2)c1`, the inhibition is -0.917% (inactive).

Consider `Oc1ccc(-c2nnc(Nc3ccccc3)c3ccccc23)cc1`, for which the inhibition is 98.8% (active).

Consider `CCOc1ccc(C(=O)Nc2ccc(S(=O)(=O)NCC3CCCO3)cc2)cc1OCC` (stereo not given), for which the inhibition is 1.23% (inactive). For `CS(=O)(=O)Nc1ccccc1C(=O)OCC(=O)NC1CC1` the value was -5.36% (inactive); for `Cc1onc(C(=O)NN)c1-c1csc(COc2ccccc2)n1`, -2.47% (inactive); for `CCOc1ccc(NC(=O)c2ccc(NC(=O)CN3C(=O)C(=O)N(CC(C)C)C3=O)cc2)cc1`, -8.04% (inactive).

`CCOC(=O)c1c(C)oc2cc(Sc3ccccc3)c(O)c(O)c12`: the inhibition was -12.1% (inactive). In the case of `COC(=O)/C=C/C(=O)NCc1ccco1`, the inhibition was 79.8% (active). Turning to `CC(=O)c1c(C)[nH]c(C(=O)CN2C(=O)NC(C)(C)C2=O)c1C`, the inhibition is 0.194% (inactive). For `COc1ccc(C(=O)NC(=S)NNC(=O)c2c(-c3ccccc3)noc2C)cc1` the value was 99.2% (active); for `COc1cc(CC(=O)Nc2nc(-c3ccc(F)c(F)c3)cs2)cc(OC)c1OC`, 0.225% (inactive). Turning to `Fc1ccccc1/C=N/Nc1cc(N2CCCCC2)ncn1`, the inhibition is -6.88% (inactive). For `CC1O[C@@H](OC2C(O)C(C)O[C@H](OC(=O)[C@]34CCC(C)(C)C[C@H]3C3=CCC5[C@@]6(C)CC(O)C(O[C@@H]7OC(CO)C(O)[C@@H](O)[C@@H]7O)[C@@](C)(C(=O)O)C6CC[C@@]5(C)[C@]3(CO)CC4)C2O[C@H]2OC(C)[C@@H](O[C@@H]3OCC(O[C@@H]4OC(CO)C(O)[C@H](O)C4O)[C@@H](O)[C@@H]3O)[C@H](O)C2O)C(O)C(O)C1O` (stereo not given in full) the value was 22.9% (inactive); for `OCC[C@H]1C[C@@H](O)[C@H](O)[C@@]2(OCCc3ccccc32)O1`, -5.81% (inactive); for `COc1ccccc1CSc1ncc(-c2ccc([N+](=O)[O-])cc2)[nH]1`, -12.3% (inactive).

Consider `O=C(CCCN1C(=O)/C(=C\c2ccccc2)SC1=S)Nc1ccccc1O`, for which the inhibition is 1.84% (inactive).

In the case of `Oc1ccc(-c2[nH]ncc2-c2nc3ccccc3s2)c(O)c1`, the inhibition was 83.3% (active).

For `COc1ccc(C(=O)NNc2cc(C)nc(NNC(=O)c3ccc(OC)cc3)n2)cc1`, the inhibition was 12.7% (inactive). Regarding `COc1ccc(Br)cc1/C=N/n1c(C)nnc1C`, the inhibition was -4.68% (inactive). For `Cc1ccc(S(=O)(=O)N2CCCCC2)cc1NC(=O)[C@@H]1CCCN1C(=O)c1cccs1` the value was -6.24% (inactive); for `O=C(Nc1ccc(NC(=O)c2ccc3c(c2)OCO3)cc1)c1cccc(Cl)c1`, 4% (inactive); for `O=C(c1n[nH]c2c1CCC2)N1CCCC(Nc2cccc(F)c2)C1` (stereo not given), 99.1% (active). For `N#Cc1ccc(OCC(=O)NC(=O)NC2CCS(=O)(=O)C2)cc1` (stereo not given) the value was -0.0725% (inactive); for `Oc1cc2c(cc1O)CN(C(=S)NCCc1ccc(Cl)cc1)CCC2`, 97.9% (active).

Consider `C#CCN(N(C)c1ncc(C(F)(F)F)cc1Cl)S(=O)(=O)c1ccc2ccccc2c1`, for which the inhibition is 89.2% (active). For `COc1ccc(Cl)cc1NC(=O)CCN1CCOCC1` the value was -5.1% (inactive); for `COc1cc(NC(=O)COC(=O)c2cc(S(=O)(=O)N3CCOCC3)ccc2F)cc(OC)c1`, -2.6% (inactive). For `COc1ccc(N2CCN(C(=O)CNC(=O)c3ccc(C(C)(C)C)cc3)CC2)cc1` the value was -2.48% (inactive); for `CCCCC/C=C/C1=CC(=O)C[C@H](c2ccc(Cl)cc2)C1`, 5.58% (inactive). For `CC(OC(=O)c1ccc(-n2cnnn2)cc1)C(=O)NCc1ccccc1` (stereo not given) the value was 0.686% (inactive); for `O=C(/C=C/c1ccc([N+](=O)[O-])cc1)NCCSCc1ccco1`, 98.4% (active). For the molecule `COc1cc(-c2n[nH]c(=S)n2Cc2ccccc2)cc(OC)c1OC`, the inhibition is 68.8% (inactive). For `CC(=O)c1ccc(NC(=O)c2sc3nc4n(c(=O)c3c2C)CCCCC4)cc1` the value was -6.68% (inactive); for `Cc1cc(C)n2nc(C(=O)OCC(=O)N(C)CC(=O)Nc3ccc(F)cc3)nc2n1`, 2.76% (inactive); for `CN(C)S(=O)(=O)c1cccc(NC(=O)COc2ccc3ccccc3c2)c1`, -11.4% (inactive).

For the molecule `COc1cc(C2C(C(=O)c3ccc(C)o3)=C(O)C(=O)N2CCc2ccccc2)ccc1O` (stereo not given), the inhibition is 51.3% (inactive). Take `O=c1c2ccccc2ccc2ccc(P(=O)(O)O)cc12`: the inhibition is -13.1% (inactive). For `CCCCN(C(=O)C1=NN(c2cc(C)ccc2C)C(=O)CC1)c1c(N)n(CCC)c(=O)[nH]c1=O` the value was 0.0423% (inactive).

The term inhibition denotes the drop in the measured response relative to a control, in per cent.
